assay: qHTS profiling of the MIPE4 collection as inhibitors of Plasmodium falciparum (3D7) proliferation (AID 743344);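 note: scaled between DMSO vehicle wells and 0.29 µM artemisinin as full inhibition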; details: P. falciparum 3D7 in erythrocytes, SYBR Green DNA fluorescence, 72 h; at 28.5 µM unless noted
Outline: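 Erythrocytes infected with P. falciparum (0.3% parasitemia, 2.5% hematocrit) incubated with compounds 72 h at 37 C, 5% CO2. Lysis with saponin/Triton buffer containing SYBR Green I, overnight at room temperature in the dark; DNA fluorescence (485/535 nm) normalised to 0.29 uM artemisinin and DMSO.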

Structure (SMILES)	parasite growth, % of DMSO control
Nc1nc(=O)n([C@H]2C[C@H](O)[C@@H](CO)O2)cc1F	99.5%
N#Cc1c(C2CCNCC2)cc(-c2c(O)cccc2OCC2CC2)nc1N	12%
Oc1cc2c(cc1O)C1c3ccc(O)c(O)c3OCC1(O)C2 (centres undefined)	13%
CN[C@@H]1C[C@H]2O[C@@](C)([C@H]1OC)n1c3ccccc3c3c4c(c5c6ccccc6n2c5c31)C(=O)N[C@H]4O	5.29%
NC(=O)Nc1cc(-c2ccc(CN3CCOCC3)cc2)sc1C(N)=O	27.3%
FC(F)(F)c1ccc(Nc2nc3ccc(Oc4ccnc(-c5ncc(C(F)(F)F)[nH]5)c4)cc3[nH]2)cc1	6.13%
COC(=O)[C@@H]1CC2=CC(=O)CC[C@]2(C)[C@@]23O[C@@H]2C[C@@]2(C)[C@H](CC[C@@]24CCC(=O)O4)[C@@H]13	74.7%
COc1ccc(S(=O)(=O)Nc2cc(-c3c(O)ccc4ccccc34)c(O)c3ccccc23)cc1	29.2%
Cc1cc(C(=O)NOCCO)c(Nc2ccc(I)cc2F)n(C)c1=O	51.4%
CC(C)(C)[C@H](NC(=O)c1ccc(N)c(Cl)c1)C(=O)N1CCC[C@@H]1C(=O)N[C@H](C#N)CC(=O)O	160% [at 3.19 µM]
O=C1NCCc2[nH]c(-c3ccncc3)cc21	23.6%
COc1ccnc2[nH]cc(C(=O)C(=O)N3CCN(C(=O)c4ccccc4)C[C@@H]3C)c12	81%
CCC[C@H]1C[C@H](C(=O)N[C@@H]([C@@H]2O[C@@H](SC)[C@@H](O)[C@@H](O)[C@@H]2O)[C@H](C)Cl)N(C)C1	30.4%
CC(C)(O)CC[C@@H](O)[C@](C)(O)[C@H]1CC[C@@]2(O)C3=CC(=O)[C@@H]4C[C@@H](O)[C@@H](O)C[C@]4(C)[C@@H]3CC[C@]12C	385%
CC(C)C[C@H](NC(=O)[C@@H](NC(=O)c1cccc(-c2ccccc2)n1)[C@@H](C)O)B(O)O	4.97%
CON=C(C(=O)N[C@@H]1C(=O)N2C(C(=O)O)=C(CSC(=O)c3ccco3)CS[C@H]12)c1csc(N)n1	88.2%
CCN(C(=O)c1c(O)c2c(Cl)cccc2n(C)c1=O)c1ccccc1	94.2%
C[C@H]1[C@@H](OC(=O)CCC(=O)O)O[C@@H]2O[C@@]3(C)CC[C@@H]4[C@H](C)CC[C@@H]1[C@@]24OO3	21.4%
Cn1cc(C[C@@H](N)C(=O)O)c2ccccc21	103% [at 9.64 µM]
COc1cc([C@@H]2c3cc4c(cc3[C@@H](O[C@@H]3O[C@@H]5CO[C@@H](c6cccs6)O[C@@H]5[C@H](O)[C@@H]3O)[C@H]3COC(=O)[C@H]23)OCO4)cc(OC)c1O	5.39%

Structure (SMILES)	parasite growth, % of DMSO control
Cc1coc2c1C(=O)C(=O)c1c-2ccc2c(C)cccc12	8.32%
C=C(C)[C@@H]1CC[C@]2(C)CC[C@]3(C)[C@H](CC[C@@H]4[C@@]5(C)CC[C@H](O)C(C)(C)[C@H]5CC[C@]43C)[C@@H]12	44.1%
CC(=O)N[C@@H]1[C@H](O[C@@H]2c3ccc(c(Cl)c3)Oc3cc4cc(c3O[C@H]3O[C@H](CO)[C@@H](O)[C@H](O)[C@H]3NC(=O)CCCCCCCC(C)C)Oc3ccc(cc3Cl)C[C@H]3NC(=O)[C@H](N)c5ccc(O)c(c5)Oc5cc(O)cc(c5)[C@H](NC3=O)C(=O)N[C@H]4C(=O)N[C@H]3C(=O)N[C@@H]2C(=O)N[C@@H](C(=O)O)c2cc(O)cc(O[C@H]4O[C@H](CO)[C@@H](O)[C@H](O)[C@H]4O)c2-c2cc3ccc2O)O[C@H](CO)[C@@H](O)[C@@H]1O	395%
CC(=O)NCC(=O)N1[C@H]2CC[C@H]1c1cc(Nc3ncc(C(F)(F)F)c(NC4CCC4)n3)ccc12	8.18%
CN1C(C(=O)Nc2ccccn2)=C(O)c2sc(Cl)cc2S1(=O)=O	64.4%
CCOC(=O)N1CCN([N+]([O-])=NOc2ccc([N+](=O)[O-])cc2C#N)CC1	10.5%
O=C1NC(O)CCN1[C@@H]1O[C@H](CO)[C@H](O)[C@H]1O (some centres undefined)	98.9%
CC(C)(O)[C@H]1CC[C@@](C)([C@H]2[C@@H](O)C[C@@]3(C)[C@@H]4C[C@H](O[C@@H]5O[C@H](CO)[C@@H](O)[C@H](O)[C@@H]5O)[C@H]5C(C)(C)[C@@H](O[C@@H]6OC[C@@H](O)[C@H](O)[C@@H]6O)CC[C@@]56C[C@@]46CC[C@]23C)O1	90.6%
C[C@@H]1CC[C@@]2(OC1)OC1CC3C4CC=C5CC(O)CCC5(C)C4CCC3(C)C1[C@@H]2C (some centres undefined)	94.4%
CC(C)Oc1ccc(C(=O)N[C@H](CNC(=O)CN(C)C)Cc2ccc(-c3cn4cccc([C@H](C)O)c4n3)cc2)cc1Cl	5.62%
c1cc(N[C@@H]2CCNC2)nc(-c2cnc3ccc(-c4cn[nH]c4)cn23)c1	5.24%
Nc1ccc(C(=O)Nc2cccc(-c3nc(N4CCOCC4)c4oc5ncccc5c4n3)c2)cn1	6.14%
CC[C@H]1OC(=O)[C@H](C)[C@@H](O[C@H]2C[C@@](C)(OC)[C@@H](O)[C@H](C)O2)[C@H](C)[C@@H](O[C@@H]2O[C@@H](C)C[C@H](N(C)C)[C@@H]2O)[C@](C)(O)C[C@@H](C)C(=O)[C@H](C)[C@@H](O)[C@]1(C)O	60.1%
O=C(NCc1ccccc1)[C@H](Cc1ccccc1)NC(=O)[C@@H]1O[C@@H]1C(=O)NCCc1ccc(O)cc1	17.3%
C#CCC(Cc1cnc2nc(N)nc(N)c2n1)c1ccc(C(=O)N[C@@H](CCC(=O)O)C(=O)O)cc1 (some centres undefined)	21.7%
COc1ccc(C=Cc2cc(OC)c(OC)c(OC)c2)cc1NC(=O)[C@H](N)CO	75.4%
CC(C)(N)c1ccc(-c2nc3ccccc3nc2-c2ccccc2)cc1	21.6%
C[C@](Cc1c[nH]c2ccccc12)(NC(=O)OC1C2CC3CC(C2)CC1C3)C(=O)NC[C@H](NC(=O)CCC(=O)O)c1ccccc1 (some centres undefined)	10%
COc1cc(C)c(C=CC(C)=CC=CC(C)=CC(=O)O)c(C)c1C	85.8%
